Data from PubChem BioAssay (NCI).
Several values for one entry are separate records, joined by “and”; a condition that tells them apart may be missing. Equal entries are not always repeated. Compounds without any hit were thinned out: in the full panel of roughly 83,000, 20% have a hit.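 Results are percent growth after 48 hours of single-concentration exposure. 100 means growth as in untreated cells, lower positive values show inhibition; negative values down to -100 show cell death.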 Activity calls are given as the source filed them. Rule for the calls: active = growth percent below 10; inactive = the rest.

What was measured:
Test in all cases: NCI-60 one-dose screen, 48 h (100 = growth as untreated, 0 = no growth, -100 = all killed)
SK-MEL-2 melanoma = system: SK-MEL-2 melanoma
EKVX NSCLC = settings: 10 µM unless noted
SN12C renal = system: SN12C renal
UO-31 renal = settings: 10 µM unless noted
TK-10 renal = system: TK-10 renal
ACHN renal = system: ACHN renal
CAKI-1 renal = system: CAKI-1 renal
A498 renal = system: A498 renal
CCRF-CEM leukemia = settings: 10 µM unless noted
MOLT-4 leukemia = system: MOLT-4 leukemia

Measured: growth

Cc1cc(=NO)cc(C)n1O
inactive: SK-MEL-2 melanoma; 10 µM unless noted 113% | EKVX NSCLC 105% | SN12C renal; 10 µM unless noted 100% | UO-31 renal 101% | TK-10 renal; 10 µM unless noted 84.7% | ACHN renal; 10 µM unless noted 117% | CAKI-1 renal; 10 µM unless noted 109% | A498 renal; 10 µM unless noted 93.9% | CCRF-CEM leukemia 80.9% | MOLT-4 leukemia; 10 µM unless noted 96.6%

NNc1ncnc2cccc(Cl)c12
inactive: SK-MEL-2 melanoma; 10 µM unless noted 95.3% | EKVX NSCLC 90.8% | SN12C renal; 10 µM unless noted 87.6% | UO-31 renal 89.1% | TK-10 renal; 10 µM unless noted 99.9% | ACHN renal; 10 µM unless noted 96.4% | CAKI-1 renal; 10 µM unless noted 107% | A498 renal; 10 µM unless noted 108% | CCRF-CEM leukemia 102% | MOLT-4 leukemia; 10 µM unless noted 108%

Cc1nc2c(=O)[nH]c(=S)[nH]c2[nH]c1=O
inactive: SK-MEL-2 melanoma; 10 µM unless noted 102% and 114% | EKVX NSCLC 102% and 109% | SN12C renal; 10 µM unless noted 102% and 97.1% | UO-31 renal 93.8% and 87.3% | TK-10 renal; 10 µM unless noted 106% and 119% | ACHN renal; 10 µM unless noted 103% and 97.6% | CAKI-1 renal; 10 µM unless noted 94.4% and 93.9% | A498 renal; 10 µM unless noted 97.5% and 97.3% | CCRF-CEM leukemia 101% and 104% | MOLT-4 leukemia; 10 µM unless noted 100% and 103%

CCOC(C)=N
inactive: SK-MEL-2 melanoma; 10 µM unless noted 110% | EKVX NSCLC 134% | SN12C renal; 10 µM unless noted 105% | UO-31 renal 107% | TK-10 renal; 10 µM unless noted 107% | ACHN renal; 10 µM unless noted 104% | CAKI-1 renal; 10 µM unless noted 108% | A498 renal; 10 µM unless noted 120% | CCRF-CEM leukemia 98.6% | MOLT-4 leukemia; 10 µM unless noted 94.6%

Cc1cc2ccccc2c2cc3ccccc3cc12
inactive: SK-MEL-2 melanoma; 10 µM unless noted 92.6% | EKVX NSCLC 82.7% | SN12C renal; 10 µM unless noted 98.3% | UO-31 renal 78.8% | TK-10 renal; 10 µM unless noted 98.8% | ACHN renal; 10 µM unless noted 92.8% | CAKI-1 renal; 10 µM unless noted 88.8% | A498 renal; 10 µM unless noted 88.5% | CCRF-CEM leukemia 97% | MOLT-4 leukemia; 10 µM unless noted 65.6%

CC(C)(C(=O)c1cccnc1)c1cccnc1
inactive: SK-MEL-2 melanoma; 10 µM unless noted 101% and 99.7% | EKVX NSCLC 102% and 124% | SN12C renal; 10 µM unless noted 96.1% and 113% | UO-31 renal 77.5% and 93.4% | TK-10 renal; 10 µM unless noted 103% and 110% | ACHN renal; 10 µM unless noted 97.3% and 111% | CAKI-1 renal; 10 µM unless noted 98.5% and 109% | A498 renal; 10 µM unless noted 73.3% and 130% | CCRF-CEM leukemia 91.8% | MOLT-4 leukemia; 10 µM unless noted 96.3% and 126%

Cn1c(N)c(N=O)c(=O)n(C)c1=O
inactive: SK-MEL-2 melanoma; 10 µM unless noted 108% and 102% | EKVX NSCLC 97.4% and 95.9% | SN12C renal; 10 µM unless noted 109% and 93.8% | UO-31 renal 82% and 92.5% | TK-10 renal; 10 µM unless noted 120% and 92.8% | ACHN renal; 10 µM unless noted 109% | CAKI-1 renal; 10 µM unless noted 102% | A498 renal; 10 µM unless noted 99% and 78% | CCRF-CEM leukemia 106% and 116% | MOLT-4 leukemia; 10 µM unless noted 93.9% and 117%

COc1cc2oc3cc(=O)cc4oc(-c5ccccc5)cc(c2c2c1CCC(c1ccccc1)O2)c43 (stereo unspecified)
59.8% (inactive) and 8.17% (active): TK-10 renal; 100 µM
inactive: SK-MEL-2 melanoma; 10 µM unless noted 95.8% | EKVX NSCLC 88.4% | SN12C renal; 10 µM unless noted 78.3% | UO-31 renal 57.9% | TK-10 renal; 10 µM 120% | ACHN renal; 10 µM unless noted 72.7% | CAKI-1 renal; 10 µM unless noted 57.4% | A498 renal; 10 µM unless noted 114% | CCRF-CEM leukemia 88.3% | MOLT-4 leukemia; 10 µM unless noted 72.5%

C#CCOC(=O)C(N)CS (stereo unspecified)
inactive: SK-MEL-2 melanoma; 10 µM unless noted 115% | EKVX NSCLC 92.9% | SN12C renal; 10 µM unless noted 87.2% | UO-31 renal 82.5% | TK-10 renal; 10 µM 107% | TK-10 renal; 100 µM 103% and 107% | ACHN renal; 10 µM unless noted 98.8% | CAKI-1 renal; 10 µM unless noted 99.9% | A498 renal; 10 µM unless noted 128% | MOLT-4 leukemia; 10 µM unless noted 108%

Nc1ccc(Cl)c(S(=O)(=O)O)c1
inactive: SK-MEL-2 melanoma; 10 µM unless noted 88.2% | EKVX NSCLC 106% | SN12C renal; 10 µM unless noted 96.6% | UO-31 renal 77.9% | TK-10 renal; 10 µM unless noted 98.5% | ACHN renal; 10 µM unless noted 97.2% | CAKI-1 renal; 10 µM unless noted 95.2% | A498 renal; 10 µM unless noted 84% | CCRF-CEM leukemia 106% | MOLT-4 leukemia; 10 µM unless noted 109%

CC(C)(C)C1=CC(=O)C(C(C)(C)C)=CC1=O
inactive: SK-MEL-2 melanoma; 10 µM unless noted 95.2% and 94.5% | EKVX NSCLC 97.6% and 108% | SN12C renal; 10 µM unless noted 93.7% and 102% | UO-31 renal 93.1% and 91.5% | TK-10 renal; 10 µM unless noted 102% and 94.6% | ACHN renal; 10 µM unless noted 94.5% and 114% | CAKI-1 renal; 10 µM unless noted 90.7% | A498 renal; 10 µM unless noted 122% | CCRF-CEM leukemia 96.1% and 97.9% | MOLT-4 leukemia; 10 µM unless noted 83.4% and 105%

O=c1ccn2c(n1)OC1CC2OC1COC(c1ccccc1)(c1ccccc1)c1ccccc1 (stereo unspecified)
inactive: SK-MEL-2 melanoma; 10 µM 113% | SK-MEL-2 melanoma; 100 µM 31.5% | EKVX NSCLC 96.3% [100 µM] | SN12C renal; 10 µM 103% | SN12C renal; 100 µM 69.2% | TK-10 renal; 10 µM unless noted 134% [100 µM] | ACHN renal; 10 µM 92% | ACHN renal; 100 µM 82.5% | CAKI-1 renal; 10 µM 102% | CAKI-1 renal; 100 µM 65.7% | A498 renal; 10 µM 116% | A498 renal; 100 µM 139% | CCRF-CEM leukemia 81.8% [100 µM] | MOLT-4 leukemia; 10 µM 104% | MOLT-4 leukemia; 100 µM 74.4%

CCCCC/C(C)=N\NC(N)=S
inactive: SK-MEL-2 melanoma; 10 µM unless noted 103% | EKVX NSCLC 55.4% | SN12C renal; 10 µM unless noted 84.4% | UO-31 renal 61.8% | TK-10 renal; 10 µM unless noted 100% | ACHN renal; 10 µM unless noted 92.6% | CAKI-1 renal; 10 µM unless noted 95.2% | A498 renal; 10 µM unless noted 84.7% | CCRF-CEM leukemia 41.1% | MOLT-4 leukemia; 10 µM unless noted 57.2%

Cc1cnc(N)s1
inactive: SK-MEL-2 melanoma; 10 µM unless noted 102% | EKVX NSCLC 94.2% | SN12C renal; 10 µM unless noted 97.2% | UO-31 renal 81.6% | TK-10 renal; 10 µM unless noted 114% | ACHN renal; 10 µM unless noted 96.2% | CAKI-1 renal; 10 µM unless noted 96.9% | A498 renal; 10 µM unless noted 103% | CCRF-CEM leukemia 99.4% | MOLT-4 leukemia; 10 µM unless noted 103%

NNC(=O)Nc1ccccc1
inactive: SK-MEL-2 melanoma; 10 µM unless noted 106% | EKVX NSCLC 96.2% | SN12C renal; 10 µM unless noted 101% | UO-31 renal 90% | TK-10 renal; 10 µM unless noted 110% | ACHN renal; 10 µM unless noted 100% | CAKI-1 renal; 10 µM unless noted 96.1% | A498 renal; 10 µM unless noted 85.2% | CCRF-CEM leukemia 104% | MOLT-4 leukemia; 10 µM unless noted 114%

c1ccc2c[n+](Cc3ccc4ccccc4n3)ccc2c1
inactive: SK-MEL-2 melanoma; 10 µM unless noted 102% | EKVX NSCLC 82.5% | SN12C renal; 10 µM unless noted 80% | UO-31 renal 82.4% | TK-10 renal; 10 µM unless noted 99.9% | ACHN renal; 10 µM unless noted 99.8% | CAKI-1 renal; 10 µM unless noted 102% | A498 renal; 10 µM unless noted 79.4% | CCRF-CEM leukemia 76.8% | MOLT-4 leukemia; 10 µM unless noted 92.4%

O=C(c1ccncc1)c1c(Cc2ccccc2)ccc2ccccc12
inactive: SK-MEL-2 melanoma; 10 µM unless noted 69.7% | EKVX NSCLC 66.5% | SN12C renal; 10 µM unless noted 90.6% | UO-31 renal 64.5% | TK-10 renal; 10 µM unless noted 107% | ACHN renal; 10 µM unless noted 93.8% | CAKI-1 renal; 10 µM unless noted 73.8% | A498 renal; 10 µM unless noted 104% | CCRF-CEM leukemia 103% | MOLT-4 leukemia; 10 µM unless noted 94.6%

CCOC(=O)C1=CC(=O)CC(C)(C)O1
-47.2% (active) and 106% (inactive): MOLT-4 leukemia; 10 µM unless noted
inactive: SK-MEL-2 melanoma; 10 µM unless noted 114% | EKVX NSCLC 104% and 126% | SN12C renal; 10 µM unless noted 110% and 102% | UO-31 renal 92.5% and 101% | TK-10 renal; 10 µM unless noted 96.1% and 107% | ACHN renal; 10 µM unless noted 102% and 106% | CAKI-1 renal; 10 µM unless noted 99.7% and 104% | A498 renal; 10 µM unless noted 108% and 105% | CCRF-CEM leukemia 90% and 104%

ON=C(C1CCCCC1)C1CCCCC1
inactive: SK-MEL-2 melanoma; 10 µM unless noted 107% | EKVX NSCLC 97.8% | SN12C renal; 10 µM unless noted 99.9% | UO-31 renal 89.3% | TK-10 renal; 10 µM unless noted 90.2% | ACHN renal; 10 µM unless noted 101% | CAKI-1 renal; 10 µM unless noted 87.4% | A498 renal; 10 µM unless noted 94.7% | CCRF-CEM leukemia 99.8% | MOLT-4 leukemia; 10 µM unless noted 114%

CCOc1ccc(/C=C\C(=O)O)cc1
inactive: SK-MEL-2 melanoma; 10 µM unless noted 114% | EKVX NSCLC 115% | SN12C renal; 10 µM unless noted 101% | UO-31 renal 98.7% | TK-10 renal; 10 µM unless noted 109% | ACHN renal; 10 µM unless noted 109% | CAKI-1 renal; 10 µM unless noted 113% | A498 renal; 10 µM unless noted 101% | CCRF-CEM leukemia 96% | MOLT-4 leukemia; 10 µM unless noted 92%

O=C1C=CC(=O)N1Cc1ccco1
inactive: SK-MEL-2 melanoma; 10 µM unless noted 28.8% | EKVX NSCLC 103% | SN12C renal; 10 µM unless noted 87.3% | UO-31 renal 62.6% | TK-10 renal; 10 µM unless noted 94.4% | CAKI-1 renal; 10 µM unless noted 40% | A498 renal; 10 µM unless noted 110% | CCRF-CEM leukemia 101% | MOLT-4 leukemia; 10 µM unless noted 79.5%
active: ACHN renal; 10 µM unless noted 5.76%

Nc1ccc(O)c(C(=O)O)c1
inactive: SK-MEL-2 melanoma; 10 µM unless noted 110% and 124% and 122% | EKVX NSCLC 101% and 99.5% and 106% | SN12C renal; 10 µM unless noted 82% and 103% and 98.7% | UO-31 renal 101% and 92% and 67.8% | TK-10 renal; 10 µM unless noted 133% and 110% and 98.8% | ACHN renal; 10 µM unless noted 99.3% and 108% and 82.8% | CAKI-1 renal; 10 µM unless noted 107% and 102% and 99.8% | A498 renal; 10 µM unless noted 108% and 88% | CCRF-CEM leukemia 106% | MOLT-4 leukemia; 10 µM unless noted 97.8% and 104% and 105%
